This is a sample that favours compounds with a hit; in the whole collection about 4.7% have one here.
ALR H2O2 inh – inhibitors of human sulfhydryl oxidase ALR; inhibition, % (concentration not given with the values); purified ALR, DTT oxidation, H2O2 HRP-luminol luminescence; 290,000 tested, 3.8% active; P55789;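 active means mean replicate inhibition above about 79%, with every replicate also reaching it, limit read from the data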
MLLE-PAM2 inh – inhibitors of microRNA-mediated deadenylation, human PABP1 MLLE binding | inhibition, % at 20 µM | AID 588489 | 360,000 tested, 0.36% active | P11940 | GST-MLLE / FITC-PAM2 fluorescence polarization; in the data active means inhibition above about 35%, passing the limit was not always enough;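 further: plate controls were DMSO wells with GST-MLLE for no effect and wells lacking GST-MLLE protein for full effect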
Target sequence (P11940 whole entry, looked up): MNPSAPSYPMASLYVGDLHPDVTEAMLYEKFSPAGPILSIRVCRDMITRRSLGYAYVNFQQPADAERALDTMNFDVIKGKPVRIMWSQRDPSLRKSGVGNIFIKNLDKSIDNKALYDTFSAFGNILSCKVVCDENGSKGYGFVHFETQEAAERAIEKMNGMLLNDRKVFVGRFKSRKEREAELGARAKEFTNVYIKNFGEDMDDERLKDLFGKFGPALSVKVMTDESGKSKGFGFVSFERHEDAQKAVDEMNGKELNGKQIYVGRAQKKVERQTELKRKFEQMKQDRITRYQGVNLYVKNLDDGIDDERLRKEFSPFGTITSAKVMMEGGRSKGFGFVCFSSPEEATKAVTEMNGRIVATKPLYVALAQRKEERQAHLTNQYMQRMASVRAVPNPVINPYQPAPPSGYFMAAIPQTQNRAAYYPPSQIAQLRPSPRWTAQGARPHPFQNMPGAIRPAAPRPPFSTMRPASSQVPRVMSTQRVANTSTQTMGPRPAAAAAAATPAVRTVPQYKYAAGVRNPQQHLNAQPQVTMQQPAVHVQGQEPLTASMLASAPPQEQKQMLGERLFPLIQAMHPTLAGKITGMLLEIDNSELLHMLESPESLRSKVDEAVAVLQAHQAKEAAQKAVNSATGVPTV
PABP FP inh – blocks human PABP binding to poly(A) RNA. P11940. fluorescence polarization. inhibition, % at 35 µM. 290,000 tested, 1% active;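 further: calls also rest on retests at 20 µM and on dose response follow-up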
UBC9 SUMO inh – inhibitors of human SUMOylation (UBC9); P63279; HTRF SUMOylation assay, SAE1/SAE2 + UBC9, in vitro; inhibition, % at 35 µM; 290,000 tested, 0.36% active; AID 2006; in the data active means inhibition above about 50%, passing the limit was not always enough
eIF4H FP inh – inhibitors of RNA binding by human eIF4H; Q15056; eIF4H fluorescence polarization binding assay; inhibition, % at 35 µM; 290,000 tested, 0.94% active;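 further: calls also rest on retests at 20 µM and on dose response follow-up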
Efflux pump mplx – antifungal efflux pump inhibition, Nile Red retention. S. cerevisiae Candida pump triplex. inhibition, % at 10 µM. 330,000 tested, 0.44% active. AID 485275;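 active means plate passing quality check with inhibition over a set limit, or well fluorescence over plate mean plus 4 SD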;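 further: Nile Red retained in pooled yeast measured as flow cytometry median fluorescence; 0% = buffer negative control and 100% = Enniatin B positive control; higher means more Nile Red kept so more efflux inhibition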
Cmpd fluor yeast – flagged as fluorescent in efflux inhibitor counter-screen | shares compounds with Efflux pump mplx | S. cerevisiae AD/pABC3, compound fluorescence, flow cytometry | fluorescence ratio to DMSO, % at 10 µM | 1,700 tested, 4% active;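 active means fluorescence ratio to DMSO above its plate's cutoff, the plate mean ratio plus 5 SD, cut at about 210% in these data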;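 further: unstained yeast with no Nile Red so the signal is compound autofluorescence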
CaMdr1 efflux inh – blocks the Candida albicans Mdr1 efflux pump in yeast; 1,700 tested, 1% active; S. cerevisiae AD/CaMDR1, Nile Red efflux, flow cytometry; shares compounds with Efflux pump mplx; AID 588518; inhibition, % at 10 µM; in the data active means inhibition above about 26%;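 further: 0% = DMSO vehicle and 100% = reference inhibitor; higher means more Nile Red retained so more efflux inhibition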
CaCdr2 efflux inh – blocks the Candida albicans Cdr2 efflux pump in yeast; shares compounds with Efflux pump mplx; S. cerevisiae AD/CaCDR2, Nile Red retention, flow cytometry; Nile Red retention ratio vs DMSO, % at 10 µM; 1,700 tested, 4% active; AID 588520; in the data active means Nile Red retention ratio vs DMSO above about 190%;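 further: higher ratio means more blocking of Cdr2 efflux of the dye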
Cdr1 pump inh – inhibitors of Candida albicans Cdr1 efflux pump; S. cerevisiae AD/CaCDR1, Nile Red efflux, flow cytometry; 1,700 tested, 1% active; shares compounds with Efflux pump mplx; inhibition, % at 10 µM;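 active means inhibition above the screen-wide mean plus twice its standard deviation, cut at about 32% in these data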
Starred values were filed as active, the others as inactive; . = not tested or not shown. Unless noted, how the calls were made is not given here.

SMILES	ALR H2O2 inh	MLLE-PAM2 inh	PABP FP inh	UBC9 SUMO inh	eIF4H FP inh	Efflux pump mplx	Cmpd fluor yeast	CaMdr1 efflux inh	CaCdr2 efflux inh	Cdr1 pump inh
C=CCN1C(=O)c2ccc(C(=O)N(C)CC(=O)Nc3c(C)cccc3C)cc2C1=O	5	-4	.	.	.	0	.	.	.	.
Cc1ccc(C(=O)N2CCC(C(=O)Nc3cccc([N+](=O)[O-])c3)CC2)cc1	-9	1	-13	-4	-7	0	.	.	.	.
C[C@H](CO)N1C[C@H](C)[C@@H](CN(C)C(=O)c2ccc3ccn(C)c3c2)OCc2cn(nn2)CCCC1=O	.	-12	.	.	.	.	.	.	.	.
COc1ccccc1N1CCN(C2CCCN(C(=O)CCC(=O)N(C)C)C2)CC1 (stereo not given)	10	-3	1	4	102	0	.	.	.	.
COc1ccccc1-c1nc(SCC(=O)Nc2cc(C)on2)c2c(=O)n(C)c(=O)n(C)c2n1	-1	0	5	14	16	0	.	.	.	.
O=C1c2ccccc2C(=O)N1CN(C(=O)COc1ccccc1)c1ccc(F)cc1	-3	-5	-2	8	2	8.0*	91	0	89	0
O=C(Nc1ccc(S(=O)(=O)NCc2ccco2)cc1)c1ccc(F)cc1	.	-1	5	2	20	0	.	.	.	.
Cc1ccc(C)c(NC(=O)CSc2nc(=O)n(CCN3CCOCC3)c3c2CCCC3)c1	-1	0	.	.	.	0	.	.	.	.
COc1ccc(OC)c(-c2nc(C(N)=O)c3[nH]c(=O)n(-c4ccc(F)cc4)c3n2)c1	-18	11	3	28	0	0	80	0	89	0
CSCc1c(C(=O)Nc2ccccc2N2CCOCC2)oc2ccccc12	-5	0	.	.	.	0	.	.	.	.
COc1cccc(-c2sc3ccc(OC)cc3c2-c2ccc(OCCN(C)C)cc2)c1	-8	-2	.	.	.	187*	108	1	228*	0
O=S(=O)(NC1CCCC1)c1ccc(S(=O)(=O)N2CCN(c3ccccc3)CC2)cc1	-6	9	11	13	4	2.0*	101	0	87	0
Cc1ccc2nc(/C(C#N)=C/c3ccc(O)c(O)c3)[nH]c2c1	89*	-154	-10	-4	50	3.4*	118	0	141	1
O=C(Cc1ccccc1[N+](=O)[O-])Nc1ccc2c(c1)OCO2	3	0	-7	3	3	1.3*	103	0	89	0
COc1ccc(C2N=C(c3ccccc3)NO2)cc1OC (stereo not given)	-16	12	14	13	-4	0	.	.	.	.
O=[N+]([O-])c1cc(C(F)(F)F)ccc1NCCc1ccccn1	-14	-3	.	.	.	0.9*	103	0	121	0
COc1ccc(/C=N/N=C2/NC(=O)C(CC(=O)O)S2)cc1OCc1ccc(Cl)cc1 (stereo not given)	54	-120	-5	7	7	13*	95	0	105	0
CC(C)c1cccc(C(C)C)c1NC(=O)OC1CCCCC1	.	9	.	.	.	.	.	.	.	.
COc1ccc(Cl)c2sc(N(CCN(C)C)C(=O)CCS(=O)(=O)c3ccc(C)cc3)nc12	3	0	.	.	.	0	.	.	.	.
CCC[C@@H]1C=C(C(=O)OCC)[C@H](c2ccccc2)N1S(=O)(=O)c1ccc(C)cc1	.	5	.	.	.	.	.	.	.	.
COc1ccc(/C=C2/C(=N)N3N=C(CC(=O)N4CCCC4)SC3=NC2=O)cc1OC	11	4	3	3	-2	0	.	.	.	.
O=c1cc(COc2ccc(Cl)c(Cl)c2)nc2sccn12	-2	10	-6	11	0	0.9*	124	0	114	0
O=C(CCN1C(=O)/C(=C/c2ccc(F)cc2)SC1=S)NCCCn1ccnc1	3	-7	-8	11	-13	2.1*	103	-1	98	0

Screening results deposited in PubChem BioAssay by several laboratories.
